# Screening results: PubChem, National Center for Advancing Translational Sciences (NCATS)
# CCT modulator: changes cytosolic chaperonin activity; purified chaperonin ATPase assay, HTRF ADP detection, 30 min; activity change, % (no concentration beside the values), hits read low; 0.3% of 360,000 active; AID 651819; in the data active = activity change below about -30%
#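 We incubate TRiC, 40 or 20 nM final, with library compounds at 76 uM and 10 uM ATP for 30 min at 37 °C. ADP formed is detected with Transcreener HTRF reagents after 30 min at room temperature.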
# Tb PGK inh: inhibitors of T. brucei phosphoglycerate kinase; P07378; PGK/GAPDH coupled, Kinase-Glo luminescence, 60 min; Potency, µM (doses to about 57.5 µM), hits mostly inhibitors; 0.043% of 380,000 active; AID 602233; note: nearly all actives have a fitted effect of over 60% in size
#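 Recombinant glycosomal PGK reaction used 1,3-bisphosphoglycerate generated in-well by GAPDH (100nM final) in 100mM TEA pH 7.6, 5mM MgCl2, 0.01% Tween-20. After 60 minutes at room temperature, ATP was read by Kinase-Glo Plus luminescence end-point.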
# PI4K2A inh: blocks human PI4K2A kinase activity | Q9BTU6 | purified PI4K2A, ADP-Glo luminescence, 1 h; stronger effect = lower value | activity change, negative = inhibition, % at 76.9 µM | 0.13% of 420,000 active; in the data active = activity change below about -50%; inconclusive = mostly about -30% to -49%
# Target sequence (Q9BTU6 whole entry, looked up): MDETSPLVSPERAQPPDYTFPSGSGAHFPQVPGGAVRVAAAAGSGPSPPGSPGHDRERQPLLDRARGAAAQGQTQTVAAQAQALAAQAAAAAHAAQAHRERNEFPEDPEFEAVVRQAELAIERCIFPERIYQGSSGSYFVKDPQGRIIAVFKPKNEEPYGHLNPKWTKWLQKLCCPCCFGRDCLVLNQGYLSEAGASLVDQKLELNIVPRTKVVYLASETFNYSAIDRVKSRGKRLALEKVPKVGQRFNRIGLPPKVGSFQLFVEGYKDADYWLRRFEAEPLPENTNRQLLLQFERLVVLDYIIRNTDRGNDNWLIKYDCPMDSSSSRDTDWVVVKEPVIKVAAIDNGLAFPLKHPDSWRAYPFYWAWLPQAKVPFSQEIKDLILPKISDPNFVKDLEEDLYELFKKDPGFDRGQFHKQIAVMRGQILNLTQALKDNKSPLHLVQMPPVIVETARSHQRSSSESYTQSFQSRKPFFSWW
#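 PI4K2A activity was measured by ADP-Glo luminescence: enzyme (4 ug/mL stock) and phosphatidylinositol (1.2 mM stock) in Tris pH 7.5/MgCl2/EGTA/Triton X-100 buffer were reacted with ATP (300 microM stock) for one hour at ambient temperature.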
# PINK1 expr mod: modulators of PINK1 expression; PINK1 immunofluorescence, high-content cytometry, 24 h; Potency, µM (highest dose often 76.6 µM), most hits filed as activators; 0.2% of 410,000 active; AID 624263; active = well fitted activation curve with a large enough effect; inconclusive = small, poorly fitted or top-dose-only effect; cell line not stated here; note: nearly all actives have a fitted effect of over 65% in size
#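 Readout is PINK1 immunofluorescence, quantified alongside mitochondrial, cell and nuclear markers by laser-scanning microplate cytometry. Cells from a stable line were exposed to compound titrations (5 concentrations) for 24 hours, with CCCP controls.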
# GLS inhibitor: inhibitors of human glutaminase (GLS); 0.21% of 410,000 active; O94925; Potency, µM (top dose mostly 45.5 µM), usual class: inhibitors; GLS enzymatic activity, qHTS titration
#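 Read-out is an Amplex red fluorescence increase coupled through glutamate oxidase and HRP, measured before and after 30 min room-temperature incubation. hKGA is in 45 mM KH2PO4 (pH 8.2) with 0.02% Tween-20; glutamine added as 1mM solution.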
# A number is an active result; - = inactive; ? = inconclusive; . = not tested or not shown. An excerpt weighted towards active compounds, which were near 0.78% of everything screened. Unless noted, calls come from the whole dose curve; as a rule, active = well fitted curve in the direction sought with a large enough effect; inconclusive = small, poorly fitted or top-dose-only effect, or another doubt; inactive = no such curve, though single readings can be large; an effect the other way counts as inactive or inconclusive.
SMILES,CCT modulator,Tb PGK inh,PI4K2A inh,PINK1 expr mod,GLS inhibitor
O=[N+]([O-])c1ccc(C(=S)N2CCN(c3ccc(F)cc3)CC2)cc1,-,-,-,-,16µM
COc1cc(CNc2cccc3[nH]c(C(F)(F)F)nc23)cc(OC)c1,-,.,-,32µM,-
COc1ccc(NC2=Nc3ccccc3N3C2=Nc2c(c(C)nn2-c2ccc(C)cc2)C3c2cccnc2)cc1 (centres undefined),-45,-,-,-,-
Cc1oc2ncn(C)c(=O)c2c1C(=O)NC(C)c1ccccc1 (centres undefined),.,-,-,-,11µM
CNC(=S)Nc1cccc2[nH]ncc12,-,-,-,.,.
O=C1N=c2ccccc2=C1c1sc(Nc2cccc(O)c2)nc1O,-,-,-,-,-
COC[C@@H](c1ccc(C(F)(F)F)cc1)N1CCN(C2(C)CCN(C(=O)c3c(C)ncnc3C)CC2)C[C@@H]1C,.,.,.,.,-
O=C(C1CCN(S(=O)(=O)c2ccc(F)cc2)CC1)N1CCOCC1,-41,.,-,-,-
CCOCCOC(=O)/C=C/c1ccc(OC)cc1,.,.,-,.,.
COc1ccc(CCNC(=O)c2ccc(N3CCCC3=O)cc2)cc1OC,-32,-,-,-,-
COc1ccc(Cl)cc1N1C(=O)[C@@H]2C[C@H]1CN2Cc1nc2ccccc2nc1C,.,.,.,-,.
COc1ccccc1C1CN(CCNC(=O)c2ccccc2Cl)Cc2ccccc2O1 (centres undefined),.,.,.,-,.
CC1(CC(=O)N/N=C/c2cc(Br)c(O)cc2O)OCCO1,-,.,-,-,10µM
COc1ccc2c(C(=S)N(C)CC(=O)O)cccc2c1C(F)(F)F,.,.,.,.,-
O=C(Nc1ccc(Br)cc1)c1cccc(S(=O)(=O)Nc2cnc3ccccc3c2)c1,-,-,-,?,-
O=C(O)C(c1ccccc1)N1C(=O)/C(=C\c2ccc(-c3ccccc3Cl)o2)SC1=S (centres undefined),-,11µM,-,-,-
Cc1cccc(NC(=O)CCSc2ccccc2)c1C,-,-,-,-,-
Cc1cccc2cc(C#N)c(SCC(=O)N3CC(=O)Nc4ccccc43)nc12,-45.1,-,-,-,-
CCC(=O)OC1(C)C(=O)C2=COC(c3ccc(OC)cc3)=CC2=C(Br)C1=O (centres undefined),-,20µM,?,-,-
CC(C)(C)c1csc(N/N=C/c2cccnc2)n1,-,-,-,-,11µM
COc1ccc(-c2cc(C#N)nc(NN)n2)cc1,-,-,-,-,18µM
COc1cccc(CNC(=O)CC(NC(C)=O)c2ccccc2)c1 (centres undefined),-,-,-,-,-
Cc1c(C(=O)NCc2nccs2)cnn1-c1ncc2c(n1)-c1ccccc1CC2,.,.,.,-,.
O=C1c2cccnc2C(O)N1Cc1ccc(F)cc1 (centres undefined),-31.9,-,-,-,-
NC(=O)c1cc2ccccc2o/c1=N\NC(=O)c1ccncc1,-,-,-,-,-
SMILES,CCT modulator,Tb PGK inh,PI4K2A inh,PINK1 expr mod,GLS inhibitor
O=C1C(Cl)=C(N2CCC(C(=O)O)CC2)C(=O)c2ccccc21,-,-,-,-,-
Cc1ccc(C(=O)CSC2=C(C#N)C(c3ccco3)C3=C(CC(C)(C)CC3=O)N2)cc1 (centres undefined),-46.6,-,-,-,-
COc1ccc(-c2noc(CCC(=O)N3CCN(c4ccccc4OC)CC3)n2)cc1,-39,-,-,-,-
O=C(NC1CC1)[C@@H]1C[C@@H](Sc2nc3ccccc3[nH]2)CN1CC1CCCCC1,.,.,.,-,.
Cc1ccc(C(=O)Nc2cccc(-c3nc(CNC(=O)c4ccc(F)cc4Cl)c(C)o3)c2)s1,.,.,.,-,.
CCOC(=O)C1Nc2ccc(C(=O)O)cc2C2C=CCC12 (centres undefined),-,?,-,-,3.16µM
Cc1occc1C(=O)N/N=C/c1ccc(-c2ccccc2)cc1,-,?,-78,-,-
CO[C@@]1(NC(=O)CSCC#N)C(=O)N2C(C(=O)O)=C(CSc3nnnn3C)CS[C@@H]21,-,?,-,-,11µM
O=C(Cc1cccs1)NC1C(=O)N2C(C(=O)[O-])=C(C[n+]3ccccc3)CSC12 (centres undefined),.,.,.,.,11µM
CCCNC(=O)Nc1ccc(C)cc1C,-45,-,-,-,-
CCOC(=O)N1CCN(C(=O)c2ccc(-c3ccccc3OC)nc2N2CCC(N3CCCC(CO)C3)CC2)CC1 (centres undefined),.,.,.,-,.
COc1cc(-c2cc(C)c3cccc(OC)c3n2)cc2c1OCCN(C(=O)CCn1ccc(C)n1)C2,.,.,.,-,.
COc1ccc(-n2c(CNC(=O)c3c(-c4ccccc4)noc3C)nnc2SC)cc1,.,.,.,-,.
COc1ccc(N=C2S/C(=C\c3ccc(OCC(=O)O)cc3)C(=O)N2CCc2c[nH]c3ccccc23)cc1,-,-,-,-,10µM
CCOC(=O)c1c(P(=O)(N2CCOCC2)N2CCOCC2)noc1N,-54,-,-,-,-
Cc1ncsc1CCC(=O)N1CCCC(c2nc(-c3ccncc3)ncc2-c2ccccc2)C1 (centres undefined),.,.,.,-,.
Cc1c(-c2ccc(O)cc2)n(Cc2ccc(OCCN3CCCCCC3)cc2)c2ccc(O)cc12,.,.,-,.,-
COc1cc(/C=N/NC(=S)NC2CC3CCC2C3)ccc1O (centres undefined),-,-,-,-,-
N#Cc1c(N)n(C2OC(CO)C(O)C2O)c2ncnc(N)c12 (centres undefined),-,-,-62,-,-
O=C(N/N=C/c1ccc2c(c1)OCO2)c1cccs1,-,-,-,-,-
CCN(CC)CCNC(=O)c1cnn(-c2nccc(-c3cc4ccccc4o3)n2)c1C,.,.,.,-,.
CC(=O)O[C@H]1CC[C@@]2(C)C(=CCC3C2CC[C@]2(C)C(c4cccnc4)=CCC32)C1 (some centres undefined),.,.,.,.,-
O=C(O)c1ccc(-n2cccc2/C=C2/NC(=O)N(c3ccccc3)C2=O)cc1,-,?,-,-,10µM
O=[N+]([O-])c1cc(Cl)ccc1N1CCN(c2ccccc2O)CC1,-,-,-,-,16µM
CC1CCN(C(=O)COC(=O)c2cc(Cl)c3c(c2)OCO3)CC1,-,-,-,-,-
SMILES,CCT modulator,Tb PGK inh,PI4K2A inh,PINK1 expr mod,GLS inhibitor
CCCCN(CCCC)C(C(N)=O)c1ccc(OC)cc1 (centres undefined),.,.,-,.,.
Cc1c(C(=O)c2ccc(F)cc2)c2ccccn2c1CCc1ccccn1,-,-,-,-,-
COCC1CCCN(c2nc(CN3CCN(C(=O)c4ccco4)CC3)nc3ccccc23)C1 (centres undefined),.,.,.,-,.
COc1cc(/C=C/C(=O)OCC(=O)Nc2cc(C)c(C)cc2[N+](=O)[O-])ccc1O,-,-,-,-,-
CCn1c(C)cc2c(c1=O)C(c1ccncc1)C(C#N)=C(N)O2 (centres undefined),-,-,-,-,-
O=c1c2c([N+](=O)[O-])cc([N+](=O)[O-])cc2sn1-c1ccc(Br)cc1,-,-,-,-,11µM
Cc1cccc(C(=O)NNS(=O)(=O)c2ccccc2)c1O,-,-,-,-,6.3µM
CC(C)(C)c1ccc(OCC(O)CN2CCc3ccccc3C2)cc1 (centres undefined),-57.5,-,-,-,-
O=C(NC1CCCCC1)C1CCN(c2nnnn2-c2ccccc2)CC1,-,-,-,-,-
